The record followed here is PubChem BioAssay (NCATS).

Records with an inconclusive call do not appear. The source made the active and inactive calls. Calls follow the shape of the dose curve; as a rule, active = well fitted inhibition curve with a large enough effect; inconclusive = small, poorly fitted or top-dose-only effect; inactive = flat fitted curve, though single readings scatter.

Chain of Luciferin 4-monooxygenase (Photinus pyralis) (P08659 whole entry, looked up): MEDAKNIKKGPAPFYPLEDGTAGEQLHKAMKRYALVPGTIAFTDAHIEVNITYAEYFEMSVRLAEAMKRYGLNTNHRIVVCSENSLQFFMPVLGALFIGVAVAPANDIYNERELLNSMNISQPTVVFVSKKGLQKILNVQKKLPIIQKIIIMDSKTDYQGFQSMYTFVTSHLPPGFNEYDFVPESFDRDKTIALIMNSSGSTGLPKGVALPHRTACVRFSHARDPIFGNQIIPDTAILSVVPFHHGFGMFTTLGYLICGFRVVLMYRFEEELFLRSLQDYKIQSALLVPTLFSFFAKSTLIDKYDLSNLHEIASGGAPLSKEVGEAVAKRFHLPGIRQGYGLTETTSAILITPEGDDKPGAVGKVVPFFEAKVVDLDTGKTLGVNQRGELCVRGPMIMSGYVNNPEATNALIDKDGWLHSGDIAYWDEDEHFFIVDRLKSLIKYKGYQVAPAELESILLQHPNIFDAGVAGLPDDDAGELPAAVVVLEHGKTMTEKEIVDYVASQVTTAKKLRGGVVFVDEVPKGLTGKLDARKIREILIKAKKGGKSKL
Chain of Voltage-gated inwardly rectifying potassium channel KCNH2 (Homo sapiens) (Q12809 whole entry, looked up): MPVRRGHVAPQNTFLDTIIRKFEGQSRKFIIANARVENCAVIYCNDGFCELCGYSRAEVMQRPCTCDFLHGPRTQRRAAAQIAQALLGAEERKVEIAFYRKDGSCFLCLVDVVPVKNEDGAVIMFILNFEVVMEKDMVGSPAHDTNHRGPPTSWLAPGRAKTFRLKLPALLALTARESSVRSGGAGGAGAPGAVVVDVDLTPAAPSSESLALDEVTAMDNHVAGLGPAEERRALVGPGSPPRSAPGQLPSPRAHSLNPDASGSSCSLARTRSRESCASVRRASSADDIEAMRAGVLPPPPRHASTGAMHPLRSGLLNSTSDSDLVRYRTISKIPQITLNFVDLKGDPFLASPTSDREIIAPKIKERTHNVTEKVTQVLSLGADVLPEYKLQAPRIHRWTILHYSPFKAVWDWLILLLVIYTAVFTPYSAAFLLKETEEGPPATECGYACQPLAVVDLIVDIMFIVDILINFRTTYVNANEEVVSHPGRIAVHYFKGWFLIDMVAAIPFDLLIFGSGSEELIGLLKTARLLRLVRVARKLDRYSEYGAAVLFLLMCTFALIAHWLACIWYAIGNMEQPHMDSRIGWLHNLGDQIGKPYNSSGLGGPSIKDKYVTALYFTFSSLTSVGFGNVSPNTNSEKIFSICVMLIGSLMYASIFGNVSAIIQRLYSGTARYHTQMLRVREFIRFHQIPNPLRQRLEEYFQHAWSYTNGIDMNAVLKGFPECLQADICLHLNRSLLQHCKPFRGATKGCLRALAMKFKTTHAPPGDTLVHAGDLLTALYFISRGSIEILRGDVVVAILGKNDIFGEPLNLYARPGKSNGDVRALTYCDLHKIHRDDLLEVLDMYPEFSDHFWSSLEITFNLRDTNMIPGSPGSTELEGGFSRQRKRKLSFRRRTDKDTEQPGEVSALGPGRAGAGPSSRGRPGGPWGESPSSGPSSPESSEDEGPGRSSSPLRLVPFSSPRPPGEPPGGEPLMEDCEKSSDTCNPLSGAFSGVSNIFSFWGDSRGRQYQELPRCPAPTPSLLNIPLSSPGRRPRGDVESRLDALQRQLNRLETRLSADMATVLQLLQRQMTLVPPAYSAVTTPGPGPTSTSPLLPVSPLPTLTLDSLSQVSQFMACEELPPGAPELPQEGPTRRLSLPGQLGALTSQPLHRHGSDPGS

One experiment has as its target Voltage-gated inwardly rectifying potassium channel KCNH2 (Homo sapiens) (UniProt Q12809). The experiment in a line: qHTS Assay for Small Molecule Inhibitors of the Human hERG Channel Activity (AID 588834).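 Also: lower thallium flux fluorescence means stronger hERG block; nearly all actives have a fitted effect of over 50% in size.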 Also: potency is read from the fitted curve at half-maximal effect. As to activity change, negative = inhibition: top concentration of the series differs between compounds; % is scaled to controls: 0 for no effect and ±100 for the full control effect. To be noted: U2OS BacMam hERG, FluxOR thallium flux fluorescence; series mostly up to 46.1 µM; activity change, negative = inhibition: at the top concentration. The method in brief:
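hERG-BacMam U2OS, 2000 cells/well; 0.7X FluxOR loading 1 hr RT dark; cpd ~10 min 37 °C; stim buffer; FDSS fluorescence 2 min @ 1 s; AC50 Hill fit.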
(qHTS replaces the single test concentration by a dilution series.)
Take `CC(N)C12CC3CC(CC(C3)C1)C2` (configuration not stated): the “activity change, negative = inhibition” value was -9.24% (inactive).

Turning to `CCn1cc(C(=O)O)c(=O)c2cc(F)c(N3CCNCC3)nc21`, the “activity change, negative = inhibition” value is 9.23% [at 20.6 µM] (inactive). On to `CCC(=O)O[C@]1(C(=O)SCF)[C@H](C)C[C@H]2[C@@H]3C[C@H](F)C4=CC(=O)C=C[C@]4(C)[C@@]3(F)[C@@H](O)C[C@@]21C`, for which the “activity change, negative = inhibition” value is 8.62% [at 20.6 µM] (inactive).

As for `COc1c(N2CCNC(C)C2)c(F)cc2c(=O)c(C(=O)O)cn(C3CC3)c12` (configuration not stated), the “activity change, negative = inhibition” value was -1.09% (inactive).

On to `O=C(O)CCn1c2c(c3ccccc31)C[C@H](NS(=O)(=O)c1ccc(F)cc1)CC2`, for which the “activity change, negative = inhibition” value is -2.21% (inactive). In the case of `CO[C@@]12[C@H](COC(N)=O)C3=C(C(=O)C(C)=C(N)C3=O)N1C[C@@H]1N[C@@H]12`, the “activity change, negative = inhibition” value is 11.5% (inactive). Still for that read-out and setting: the result for `CCOCC(O)COc1ccc(NC(=O)CC[S+](C)C)cc1` (configuration not stated) reads -18.3% (inactive). Regarding `CN1CCN(c2c(F)cc3c(=O)c(C(=O)O)cn4c3c2OCN4C)CC1`, the “activity change, negative = inhibition” value is 0.505% (inactive). `N[C@@H](C(=O)N[C@@H]1C(=O)N2C(C(=O)O)=C(Cl)CS[C@H]12)c1ccccc1`: the “activity change, negative = inhibition” value was 15.1% (inactive). On to `CCOC(=O)c1ccc(C#Cc2ccc3c(c2)C(C)(C)CCS3)nc1`, for which the Potency is 8.91 µM (active).

`COc1cc(NS(=O)(=O)c2ccc(N)cc2)nc(OC)n1`: the “activity change, negative = inhibition” value is 13.9% [at 20.6 µM] (inactive).

With `C[C@@H]1C[C@H]2[C@@H]3CCC4=CC(=O)C=C[C@]4(C)[C@@]3(Cl)[C@@H](O)C[C@]2(C)[C@@]1(OC(=O)c1ccco1)C(=O)CCl`, the Potency was 5.01 µM (active). With `CCN(C)C(=O)Oc1cccc([C@H](C)N(C)C)c1`, the “activity change, negative = inhibition” value was 8.72% (inactive). On the same count and under the same terms, the result for `CC(C)(C#N)c1cc(Cn2cncn2)cc(C(C)(C)C#N)c1` reads -1.55% (inactive).

Another experiment deals with Luciferin 4-monooxygenase (Photinus pyralis) (UniProt P08659). The experiment in a line: Biochemical firefly luciferase enzyme assay for NPC (AID 624030).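 Also: purified P. pyralis luciferase at 10 nM with luciferin and ATP substrate; 0% = DMSO and -100% = full luciferase inhibition by PTC124 control; nearly all actives have a fitted effect of over 70% in size.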 To be noted: purified P. pyralis luciferase, luminescence, 5 min; series mostly up to 58.6 µM; activity change, negative = inhibition: at the top concentration. The method in brief:
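Purified P. pyralis luciferase at 10 nM in 50 mM Tris Acetate (final), luminescence read within 5 minutes of enzyme addition to compounds. Activity normalised to PTC124 versus DMSO; concentration-response curves classed by r2, magnitude and activity.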
For `CCc1c2c(nc3ccc(OC(=O)N4CCC(N5CCCCC5)CC4)cc13)-c1cc3c(c(=O)n1C2)COC(=O)[C@]3(O)CC`, the “activity change, negative = inhibition” value was -0.864% (inactive).

As for `Nc1[nH]c(=O)ncc1F`, the “activity change, negative = inhibition” value is 1.4% [at 24.9 µM] (inactive). As to `CC(C)Cn1cnc2c(N)nc3ccccc3c21`, the “activity change, negative = inhibition” value is -0.519% (inactive). Same read-out and setting: the result for `CCOC(=O)c1ccc(OC(=O)CCCCCN=C(N)N)cc1` reads -0.477% [at 24.9 µM] (inactive); that for `COC(=O)Nc1nc2ccc(Sc3ccccc3)cc2[nH]1`, -13.1% [at 24.9 µM] (inactive); that for `NC(=O)N1c2ccccc2CC(=O)c2ccccc21`, -0.359% (inactive). `CNS(=O)(=O)Cc1ccc2[nH]cc(CCN(C)C)c2c1`: the “activity change, negative = inhibition” value was -1.29% (inactive). For `COc1ncnc(NS(=O)(=O)c2ccc(N)cc2)c1OC`, the “activity change, negative = inhibition” value was 4.61% (inactive).

Consider `CCCCOc1ccc(CC(=O)NO)cc1`, for which the “activity change, negative = inhibition” value is 43.5% [at 24.9 µM] (inactive).

For `O=C(O)c1cccnc1`, the “activity change, negative = inhibition” value is 0.441% (inactive). The same measure, in the same setting: the result for `Clc1ccccc1CN1CCc2sccc2C1` reads -0.448% (inactive); that for `COc1ccc(-c2ccc3cc(C(=O)O)ccc3c2)cc1C12CC3CC(CC(C3)C1)C2`, 2.93% (inactive).

As to `C#CCN[C@@H]1CCc2ccccc21`, the “activity change, negative = inhibition” value is 1.33% (inactive).

Consider `O=c1cc(O)c(Cl)c[nH]1`, for which the “activity change, negative = inhibition” value is -3.62% (inactive). For the compound `COc1cnc(NS(=O)(=O)c2ccc(N)cc2)nc1`, the “activity change, negative = inhibition” value was -0.0731% [at 24.9 µM] (inactive).

Turning to `O=P(O)(O)C(O)(Cc1cccnc1)P(=O)(O)O`, the “activity change, negative = inhibition” value was 6.99% (inactive). The same measure, in the same setting: the result for `CCCN[C@H]1CCc2nc(N)sc2C1` reads -0.213% (inactive); that for `CC(N)C12CC3CC(CC(C3)C1)C2` (configuration not stated), -1.43% (inactive); that for `CCn1cc(C(=O)O)c(=O)c2cc(F)c(N3CCNCC3)nc21`, 1.43% [at 24.9 µM] (inactive). As to `COc1c(N2CCNC(C)C2)c(F)cc2c(=O)c(C(=O)O)cn(C3CC3)c12` (configuration not stated), the “activity change, negative = inhibition” value is 0.0171% (inactive).

With `O=C(O)CCn1c2c(c3ccccc31)C[C@H](NS(=O)(=O)c1ccc(F)cc1)CC2`, the “activity change, negative = inhibition” value was -3.88% (inactive). Same read-out and setting: then `CCOCC(O)COc1ccc(NC(=O)CC[S+](C)C)cc1` (configuration not stated), with 1.75% (inactive).

Regarding `CN1CCN(c2c(F)cc3c(=O)c(C(=O)O)cn4c3c2OCN4C)CC1`, the “activity change, negative = inhibition” value is -0.724% (inactive). Same read-out and setting: the result for `N[C@@H](C(=O)N[C@@H]1C(=O)N2C(C(=O)O)=C(Cl)CS[C@H]12)c1ccccc1` reads -5.09% (inactive).

On to `CCOC(=O)c1ccc(C#Cc2ccc3c(c2)C(C)(C)CCS3)nc1`, for which the “activity change, negative = inhibition” value was -7.77% (inactive). On the same count and under the same terms, then `COc1cc(NS(=O)(=O)c2ccc(N)cc2)nc(OC)n1`, with 1.95% [at 24.9 µM] (inactive). As to `CCN(C)C(=O)Oc1cccc([C@H](C)N(C)C)c1`, the “activity change, negative = inhibition” value is -0.533% (inactive). The same measure, in the same setting: then `CC(C)(C#N)c1cc(Cn2cncn2)cc(C(C)(C)C#N)c1`, with 0.669% (inactive).
